Assay outcomes from PubChem BioAssay.
15-hLO-2 inh: qHTS Assay for Inhibitors of 15-hLO-2 (15-human lipoxygenase 2); Polyunsaturated fatty acid lipoxygenase ALOX15B (Homo sapiens), O15296; purified 15hLO-2, xylenol orange hydroperoxide absorbance; Potency, µM (titrated, usually from 57.1 µM), usual class: inhibitors; 0.56% of 110,000 active; AID 881, 2007; further: nearly all actives have a fitted effect of over 60% in size
Target sequence (O15296 whole entry, looked up): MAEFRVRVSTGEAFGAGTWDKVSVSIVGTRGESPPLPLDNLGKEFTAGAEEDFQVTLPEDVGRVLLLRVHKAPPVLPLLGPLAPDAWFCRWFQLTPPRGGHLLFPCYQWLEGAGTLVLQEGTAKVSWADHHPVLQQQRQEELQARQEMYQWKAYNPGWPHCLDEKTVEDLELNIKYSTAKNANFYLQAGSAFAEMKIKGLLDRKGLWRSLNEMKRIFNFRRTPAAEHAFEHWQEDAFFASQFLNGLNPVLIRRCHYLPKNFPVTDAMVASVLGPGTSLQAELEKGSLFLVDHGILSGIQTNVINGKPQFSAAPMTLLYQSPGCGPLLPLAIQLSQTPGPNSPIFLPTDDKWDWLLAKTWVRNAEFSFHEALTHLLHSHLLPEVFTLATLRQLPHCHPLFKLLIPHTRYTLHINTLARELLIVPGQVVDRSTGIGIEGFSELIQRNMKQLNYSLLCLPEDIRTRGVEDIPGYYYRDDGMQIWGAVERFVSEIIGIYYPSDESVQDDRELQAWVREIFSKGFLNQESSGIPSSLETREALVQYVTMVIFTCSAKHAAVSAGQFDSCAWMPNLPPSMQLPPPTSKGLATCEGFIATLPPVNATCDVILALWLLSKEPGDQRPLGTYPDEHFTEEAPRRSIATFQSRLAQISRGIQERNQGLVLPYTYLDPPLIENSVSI
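Enzyme 50 nM, AA 45 uM, 25 mM Hepes pH 7.5 + 0.01% Triton X-100; cpd preinc 15 min RT, rxn 90 min RT; stop/detect with 200 uM XO + 300 uM Fe(II) in 50 mM H2SO4, 30 min; A573/A405.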
12-hLO inh: qHTS Assay for Inhibitors of 12-hLO (12-human lipoxygenase); Polyunsaturated fatty acid lipoxygenase ALOX12 (Homo sapiens), P18054; 0.12% of 150,000 active; Potency, µM (highest dose often 57.1 µM), actives largely listed as inhibitors; purified 12-hLO, xylenol orange hydroperoxide absorbance; further: nearly all actives have a fitted effect of over 55% in size
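Lipoxygenase turnover measured by absorbance at 573 and 405 nm after Fe-XO development. Human 12hLO 150 nM, arachidonate 40 uM, pH 7.0 Hepes buffer with detergent; 15 min compound preincubation, 30 min reaction.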
PNC inhibitor: High Content Assay for Compounds that inhibit the Assembly of the Perinucleolar Compartment. PC3M PTB-GFP, PNC prevalence imaging, 16 h; hits give low values. activity change (PNC), negative = inhibition, % at 10 µM. 3.1% of 140,000 active. AID 2417, 2010;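 active means readout at or below -70, meaning at least 70% loss of cells showing the perinucleolar compartment, a nuclear body marking cancer cells; inconclusive means readout between -30 and a set limit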
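Read-out is percentage of cells bearing a perinucleolar compartment, from automated 20x imaging of fixed, Hoechst-stained PC3M PTB-GFP cells. Cells were seeded 4 h, then exposed 16 h to compound (23 nl of library stock) in duplicate plates.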
Each line names hits and unclear results; the compound was inactive in the other large screens. Shown are actives, neighbours in structure and some others; about 3.1% of the full set was active somewhere. Unless noted, the call rests on the fitted dose curve; in most records, active means well fitted curve in the direction sought with a large enough effect; inconclusive means small, poorly fitted or top-dose-only effect, or another doubt; inactive means no such curve, though single readings can be large; an effect the other way counts as inactive or inconclusive.

COC(=O)c1cccc(NC(=O)c2cccnc2)c1	none
CN(C)c1ccc(C(=C2C=CC(=[N+](C)C)C=C2)c2c(O)c(S(=O)(=O)O)cc3cc(S(=O)(=O)O)ccc23)cc1	none (no result: PNC inhibitor)
N#Cc1ccc(C23CC4(C2)[C@H](CN(Cc2cccnc2)[C@@H]4c2ccccc2)C3c2ccc(C(F)(F)F)cc2)cc1 (some centres undefined)	none (no result: PNC inhibitor)
COc1ccccc1CNC(=O)CCn1c(=O)[nH]c2ccsc2c1=O	PNC inhibitor -100.0 (no result: 15-hLO-2 inh)
CN1/C(=C\C=C(/C#N)C(=O)Nc2ccccc2F)C(C)(C)c2ccccc21	PNC inhibitor -83 (no result: 15-hLO-2 inh)
O=S(=O)(NCCCCCNS(=O)(=O)c1ccccc1)c1ccccc1	PNC inhibitor -91.0
CCCCCC1CC(CC(=O)Nc2nncs2)C(=O)O1 (centres undefined)	PNC inhibitor -100 (no result: 15-hLO-2 inh)
CC(C)(C)c1cc(/C=C(\C#N)C(N)=S)cc(C(C)(C)C)c1O	15-hLO-2 inh 13µM (no result: PNC inhibitor)
O=C(O)c1c(-c2nccc3ccccc23)[nH]c(-c2ccccc2)c1S(=O)(=O)O	none (no result: PNC inhibitor)
Cc1cc(C(C)(C)C)cc(S(=O)(=O)Nc2ccc(O)c(C(=O)O)c2)c1C	none
Fc1cccc(CSc2ncnc3c2ncn3[C@H]2CCCS2)c1	none (no result: PNC inhibitor)
Fc1ccc(CSc2nnc(-c3cnccn3)n2Cc2ccco2)cc1	none
Cc1ccnc(NS(=O)(=O)c2ccc(N=[N+]=[N-])cc2)n1	none (no result: PNC inhibitor)
CC(=O)N(CCN(C(C)=O)c1ccccc1)c1ccccc1	PNC inhibitor inconclusive
CCOc1ccccc1NC(=O)CSc1nnnn1Cc1ccccc1	PNC inhibitor -82
O=C(NCSc1ccnc(SCNC(=O)c2ccc(F)cc2)n1)c1ccc(F)cc1	15-hLO-2 inh inconclusive, PNC inhibitor -97.1
N#Cc1nc(-c2ccco2)oc1NCc1cccnc1	none
Cc1ccc(OCC(=O)N2CCc3ccccc32)cc1	none (no result: 15-hLO-2 inh)
CN(C)CCN1C(=O)C(O)=C(C(=O)c2cc3ccccc3o2)C1c1ccc(N(C)C)cc1 (centres undefined)	PNC inhibitor -119 (no result: 15-hLO-2 inh)
CN(C)c1ccc(P(=O)(OCc2ccccc2)C(O)c2cccnc2)cc1 (centres undefined)	none
O=C(NCc1cccnc1)c1cccc(C(F)(F)F)c1	PNC inhibitor -94.1
O=C(COC(=O)c1n[nH]c2ccccc12)NC(=O)NCc1ccco1	none
Cc1nc(Nc2ccccc2)c2nc(-c3ccccc3)n(CCCN3CCCCC3C)c2n1 (centres undefined)	none (no result: PNC inhibitor)
Cc1noc(C)c1COc1cccc(C(=O)Nc2ccc(OCc3ccccc3)cc2)c1	none
CCNC(=S)NNC(=O)c1ccccc1OC(F)F	none
CCOC(=O)c1sc(=S)n(-c2ccc(Cl)cc2)c1C	PNC inhibitor inconclusive (no result: 15-hLO-2 inh)
CN(C)c1ccc(C(=O)C(O)c2ccc(C(C)(C)C)cc2)cc1 (centres undefined)	none
Cc1ccc(N=Nc2c(O)c(S(=O)(=O)O)cc3cc(S(=O)(=O)O)ccc23)c(C)c1	none (no result: PNC inhibitor)
CCOC(=O)c1c(NC(=O)CSc2nncn2C)sc(C)c1C	PNC inhibitor -81
CC1(C)CC(=O)C(C(c2cccc([N+](=O)[O-])c2)C2C(=O)CC(C)(C)CC2=O)C(=O)C1	PNC inhibitor inconclusive (no result: 15-hLO-2 inh)
COCCNc1ccnc(-c2ccccc2CN(C)C)n1	none (no result: PNC inhibitor)
COc1ccc(C(=O)N2CCC3(CC2)CCN(c2cccc(-c4ccccc4)c2)CC3)cc1	none (no result: PNC inhibitor)
Cc1c(C(=O)N2CCN(c3ccc(F)cc3)CC2)sc2nc(-c3ccccc3)cn12	none
Cc1cc(C)nc(SCNC(=O)c2ccccc2)n1	none (no result: 15-hLO-2 inh)
CCSc1nnc(NC(=O)c2cccc(OCc3c(C)noc3C)c2)s1	PNC inhibitor -111
CS(=O)(=O)N1CCC2(CCN(C(c3ccccc3)c3ccccc3)CC2)CC1	none (no result: PNC inhibitor)
COc1ccccc1N1C(=O)c2cccc3c(C(=O)O)ccc(c23)C1=O	none
c1cc(NNc2cccc(-c3nn[nH]n3)c2)cc(-c2nn[nH]n2)c1	none (no result: PNC inhibitor)
CCOc1ccc(S(=O)(=O)Nc2cc(S(=O)(=O)N(CC)CC)ccc2N2CCCC2)cc1	PNC inhibitor -121.5 (no result: 15-hLO-2 inh)
COc1cccc(Oc2cn[nH]c2-c2ccc(OC)cc2O)c1	12-hLO inh inconclusive
COc1ccc(CCn2c(N3CCN(C)CC3)nc3c2c(=O)[nH]c(=O)n3C)cc1	none
CCOC(=O)c1c(NC(=O)CSc2nnc(CNc3ccc(Cl)cc3)o2)sc(C)c1C	PNC inhibitor -107 (no result: 15-hLO-2 inh)
Clc1cccc(-c2ccc(/C=N/n3cnnc3)o2)c1Cl	PNC inhibitor -100 (no result: 15-hLO-2 inh)
CCCCOc1ccc(C(=O)N2CCCC2C(=O)O)cc1 (centres undefined)	PNC inhibitor -100 (no result: 15-hLO-2 inh)
O=C(NC(=S)N(Cc1ccccc1)c1ccccn1)C1CCCCC1	PNC inhibitor -103 (no result: 15-hLO-2 inh)
COc1ccc(C(=O)N2CCC3(CCCN(CC(C)C)C3)CC2)cc1	none (no result: PNC inhibitor)
CCC/C=C(\CCC)C(NS(=O)(=O)c1ccccc1)c1ccc(C(F)(F)F)cc1 (centres undefined)	none (no result: PNC inhibitor)
NC(=O)/N=N/C(N)=O	none (no result: PNC inhibitor)
Nc1cccc2nc3ccccc3cc12	PNC inhibitor -113
O=C(NCc1cccc(C(F)(F)F)c1)c1cc(Cl)ccc1Cl	PNC inhibitor -108.3 (no result: 15-hLO-2 inh)
CN(C)C(=O)c1ccc(-c2ccc3ncnc(N4CCC(C(=O)O)CC4)c3c2)cc1	none (no result: 12-hLO inh, PNC inhibitor)
c1ccc(C(CCN2CC3CCC(CC3)C2)c2ccccc2)cc1	none (no result: PNC inhibitor)
COC(=O)[C@@]1(Cc2ccc(F)cc2)[C@H]2c3cc(C(=O)N4CCCC4)n(CCc4c[nH]c5ccccc45)c3C[C@H]2CN1C(=O)c1ccccc1	none (no result: PNC inhibitor)
COc1ccccc1NS(=O)(=O)c1cc(C(=O)O)ccc1F	none (no result: 15-hLO-2 inh, PNC inhibitor)
COC(=O)N/N=C/C1=C[N+](=O)c2ccccc2[N+]1=O	none (no result: PNC inhibitor)
N#Cc1cccc(NC(=O)N2CCC3(CC2)CCN(C(=O)c2csnn2)CC3)c1	none (no result: PNC inhibitor)
C[N+]1(C)CC[C@@H](OC(=O)[C@@](O)(c2ccccc2)C2CCCC2)C1	none (no result: PNC inhibitor)
Cc1scc(-c2n[nH]c(=S)n2C(C)c2ccccc2)c1C (centres undefined)	none (no result: 15-hLO-2 inh)
CC(C)CCCC(C)C1CCC2C3=CC[C@@H]4CC(O)CC[C@@]4(C)C3CC[C@]21C (some centres undefined)	none (no result: PNC inhibitor)
COC(=O)[C@@H]1[C@@H](C)N(CCc2cc(OC)c(OC)c(OC)c2)C(=O)N[C@H]1c1ccccc1	none (no result: 15-hLO-2 inh, PNC inhibitor)
CC(=O)Nc1cc(C(=O)NCc2ccco2)ccc1Sc1ccc(F)cc1	none (no result: 15-hLO-2 inh)
Cc1cc(NC(c2cccnc2)c2ccc3cccnc3c2O)no1 (centres undefined)	none
COc1ccccc1N1CCN(C(=O)c2sc3nc(-c4ccccc4)cn3c2C)CC1	PNC inhibitor -95.2
CCCCCCc1cc2cc(-c3nnc(-c4ccccc4O)o3)c(=O)oc2cc1O	15-hLO-2 inh 25µM
N=C(N)[C@H](N=Nc1ccccc1)C(N)=O	none (no result: PNC inhibitor)
CCOc1ccc(N2CC(C(=O)OCC(=O)NCc3ccccc3)CC2=O)cc1 (centres undefined)	none
COc1ccccc1-c1nc(N2CCOCC2)c2ccccc2n1	none (no result: 12-hLO inh, PNC inhibitor)
Cc1ccccc1OCC1Cn2c(nc3c2c(=O)[nH]c(=O)n3C)O1 (centres undefined)	none
CCNC(=S)NNC(=O)c1ccccc1Cl	PNC inhibitor -80.5 (no result: 15-hLO-2 inh)
N#C/C(=C\c1c(N2CCCCC2)nc2ccccn2c1=O)C(=O)NC1CCS(=O)(=O)C1 (centres undefined)	none (no result: 15-hLO-2 inh)
